The text below walks through data of PubChem BioAssay AID463173 (ICCB-Longwood Screening Facility, Harvard Medical School, 2010).

SMILES strings stand for the structures. Screen size: about 52,000 compounds; about 4,300 (8.3%) were called active. The sample holds actives, similar compounds and a random draw of the others, so the mix is not that of the screen. Rule as the data show it: active = survival mostly below about 52% (no sharp cut-off); inactive = mostly above about 56%.

The subject of the test is DeltatarO mutant. Kind of test: S. aureus survival, RN4220 and DeltatarO strains – OD600, teichoic acid synthesis inhibitors, primary screen (AID 463173). The conditions noted are these: S. aureus RN4220 wild type/DeltatarO growth, OD600, 18 h, stronger effect = lower value, screened at 18.75 µg/mL (by protocol).
`CC(C(=O)NCc1ccccc1)N1Cc2ccccc2C1=O` (stereo not drawn): the survival was 95% (inactive).

Regarding `O=C(NC1CCCCC1)/C(=N\O)c1ccccn1`, the survival was 97% (inactive).

Regarding `CCc1nn(-c2ccccc2)c2nc(-c3ccc(O)cc3)c3cc(OC)c(OC)cc3c12`, the survival is 74% (inactive).

`O=C(O)CCNC(=O)c1ccc(Br)o1`: the survival is 72% (inactive).

`CCOC(=O)c1ccc(N2C(=O)c3n[nH]c(-c4ccco4)c3C2c2cccc(O)c2)cc1` (stereo not drawn): the survival is -8% (active).

On to `Clc1cccc(CNCCCSc2nnnn2-c2ccccc2)c1`, for which the survival is 68% (inactive).

As to `Cn1c(=O)n(C)c2cc(N3CCOCC3)c(NS(=O)(=O)c3ccc(Cl)cc3)cc21`, the survival was 75% (inactive).

In the case of `COc1ccccc1CNC(=O)CCCn1c(=O)c2ccccc2n(CC(=O)Nc2c(C)cc(C)cc2C)c1=O`, the survival is 166% (inactive).

Regarding `COc1cc(NC(=O)N2CCC3(CC2)Nc2ccccc2-n2cccc23)cc(OC)c1OC`, the survival was 101% (inactive).

For `CCc1nn(CC(=O)N2CCN(c3cccc(C)c3C)CC2)c(=O)c2cc3sccc3n12`, the survival is 134% (inactive).

As for `COC(=O)c1c(C)sc(-c2c(-c3ccc4c(c3)OCCO4)[nH]c3[nH]c(=O)[nH]c(=O)c23)c1O`, the survival is 50% (inactive).

Consider `COCCNc1ccc(-c2nc(-c3ccncc3)no2)cc1[N+](=O)[O-]`, for which the survival is 77% (inactive).

Take `Cc1cccc(Cn2c(COc3ccc(Cl)cc3)nc3ccccc32)c1`: the survival is 59% (inactive).

Take `Cc1ccc2[nH]c(=O)c(CN(Cc3ccccc3)C(=O)c3ccco3)cc2c1`: the survival is 103% (inactive).

Take `Cc1ccc(NC(=O)c2c(C(=O)Nc3ccccc3)sc3nc(C)cc(=O)n23)cc1`: the survival was 59% (inactive).

Take `Cc1cccc(NC(=O)c2cc3c(=O)n(Cc4cccnc4)ccc3nc2C)c1`: the survival is 0% (active).

Take `CNC(=O)c1ccc(Nc2nnc(-c3ccc(C)c(S(=O)(=O)N4CCOCC4)c3)c3ccccc23)cc1`: the survival is 61% (inactive).

As for `c1ccc(-c2nc3ccccn3c2NC2CCCC2)nc1`, the survival is 1% (active).

Consider `CN1CCN(c2nc3c(S(=O)(=O)c4ccccc4)nnn3c3ccsc23)CC1`, for which the survival was 86% (inactive).

Take `O=C(Cn1c(=O)n(Cc2ccc3c(c2)OCO3)c(=O)c2ccc(C(=O)NC3CCCCC3)cc21)Nc1ccccc1F`: the survival is 76% (inactive).

Regarding `CC(C(=O)c1ccccc1)n1cnc2ccccc2c1=O` (stereo not drawn), the survival was 104% (inactive).

For `COc1ccc(Br)cc1CNC(=O)C1CCCCN1S(=O)(=O)c1ccc(F)cc1` (stereo not drawn), the survival was 81% (inactive).

In the case of `COc1ccc(NC(=O)CS(=O)CC(=O)NC2CCCc3ccccc32)cc1` (stereo not drawn), the survival is 60% (inactive).

As for `COc1ccc(C2CC(=O)N(Cc3cccc(F)c3)c3ccccc3S2)cc1` (stereo not drawn), the survival is 47% (active).

As for `CCc1cccc(C)c1NC(=O)C1CCN(S(=O)(=O)Cc2ccccc2)CC1`, the survival is 84% (inactive).

`CC(C)CCOc1ccc(C2N=C(N)Nc3nc4ccccc4n32)cc1` (stereo not drawn): the survival was -3% (active).

As to `Cc1ccccc1Nc1c(-c2cccc(O)c2)nc2ccc(Br)cn12`, the survival was 64% (inactive).

Turning to `N#Cc1nc(-c2ccc(COc3ccc(Cl)cc3)o2)oc1N1CCN(c2ccccc2)CC1`, the survival is 64% (inactive).

For the compound `CCOc1ccc(S(=O)(=O)NCC(c2ccc(N(C)C)cc2)N2CCCC2)cc1` (stereo not drawn), the survival was 107% (inactive).

As to `COC(=O)c1ccc(Cn2c(SCc3ccc(F)cc3)nc3ccncc32)cc1`, the survival was 54% (inactive).

Regarding `COc1ccccc1NC(=O)c1cc2c(n(-c3ccc(C)cc3)c1=O)CC(C)(C)CC2=O`, the survival was 45% (active).

As to `COc1ccc(OC)c(NC(=O)C2CCN(S(=O)(=O)c3ccc(C)cc3)CC2)c1`, the survival was 50% (inactive).

`CCOC(=O)c1ccc(N2C(=O)c3n[nH]c(-c4ccco4)c3C2c2ccc(OC)cc2OC)cc1` (stereo not drawn): the survival is 89% (inactive).

As for `Cn1nnnc1SCCCNCc1ccccc1OCc1ccc(Cl)cc1`, the survival was 66% (inactive).

On to `O=S(=O)(Nc1cccc(C(F)(F)F)c1)c1ccc(-c2cnc(C3CC3)o2)cc1`, for which the survival is 91% (inactive).

In the case of `COc1ccccc1CNC(=O)c1cccn1-c1nnc(N2CCCCC2)s1`, the survival is 37% (active).

Regarding `Cc1ccccc1Cn1c(=O)n(-c2ccc(Cl)cc2)c(=O)c2c3c(sc21)CCCC3`, the survival was 114% (inactive).

Consider `COc1ccc(CCNS(=O)(=O)c2ccc(N3CCCCS3(=O)=O)cc2)cc1OC`, for which the survival is 69% (inactive).

Consider `Cc1ccccc1S(=O)(=O)Cc1ccc(C(=O)NCc2ccccc2Cl)o1`, for which the survival is 56% (inactive).

As for `CCC1CN(C(=O)NCc2ccccc2)c2cc(C)ccc2O1` (stereo not drawn), the survival is 51% (inactive).

In the case of `Cc1nc2cc(-c3ccccc3)nn2c(C)c1CCC(=O)N1CCN(c2ccccc2)CC1`, the survival is 56% (inactive).

In the case of `CCOc1ccc(C(=O)NCCc2sc(-c3ccc(OC)c(OC)c3)nc2C)cc1`, the survival was 109% (inactive).

In the case of `Cn1c(=O)c2c(-c3ccccc3Cl)n(Cc3ccc(Cl)cc3)cc2n(C)c1=O`, the survival is 60% (inactive).

Regarding `CCOC(=O)N1CCc2c(sc(NCc3ccc(N(CC)CC)cc3)c2C(=O)Nc2cc(OC)ccc2OC)C1`, the survival is 71% (inactive).

In the case of `Cc1ccc(-c2noc(CCCC(=O)NCc3ccco3)n2)cc1`, the survival was 53% (inactive).

With `O=C(NCc1ccc(Cl)cc1)c1cc2c(s1)-c1ccccc1SC2`, the survival was 58% (inactive).

For the compound `O=C(O)CCC(=O)Nc1ccncc1`, the survival is 92% (inactive).

In the case of `COCCCNC(=O)c1ccc2c(c1)nc(C)n2-c1cccc(C)c1`, the survival is 69% (inactive).

As to `Cc1ccc(Cl)cc1N1CCN(C(=O)c2ccc3c(c2)N(Cc2ccccc2)CCS3)CC1`, the survival was 74% (inactive).

Turning to `Cc1ccc(CCNC(=O)c2cn(C)c3ccc(S(=O)(=O)N4CCC(C)CC4)cc3c2=O)cc1`, the survival is 72% (inactive).

Turning to `CCOc1ccc(C(=O)Nc2ccc(OCc3cc(=O)n4cccc(C)c4n3)cc2)cc1`, the survival was 55% (inactive).

For `O=C(CCCCn1c(=O)c2ccccc2n(Cc2ccc(F)cc2Cl)c1=O)NCCc1ccc(Cl)cc1`, the survival is 72% (inactive).

In the case of `COC(=O)c1ccccc1NC(=O)CSc1nc(-c2ccccc2)cc(C(F)(F)F)n1`, the survival is 25% (active).

Take `COC(=O)C(Cc1c[nH]c2ccccc12)NC(=O)COc1ccc(Cl)cc1Cl` (stereo not drawn): the survival is 46% (inactive).

For `COc1cccc(C2CC(=O)Nc3c2c(=O)n(C)c2nc4ccccc4n32)c1` (stereo not drawn), the survival is 67% (inactive).

With `Cc1ccc(-c2nc3sccn3c2Nc2ccccc2C)cc1`, the survival is 48% (inactive).

As for `COc1ccc(Cn2ccc3nc(C)c(C(=O)N4CCN(c5ccccc5OC)CC4)cc3c2=O)cc1`, the survival is 102% (inactive).

Turning to `c1ccc(NCc2ccncc2)cc1`, the survival was 83% (inactive).

On to `O=C(c1cc(-c2cccc(Cl)c2)on1)N1CCCCC1`, for which the survival is 46% (active).

For `Cc1ccc(Cn2nnc3c(=O)[nH]c(C4CCN(C(=O)Cc5ccccc5F)CC4)nc32)cc1`, the survival is 69% (inactive).

`CCN(CC)CCNC(=O)CSc1nc2nc(C)c(Cc3ccccc3)c(C)n2n1`: the survival is 86% (inactive).

As to `CCCN1CCN(CC2=C(C(=O)OCC)C(c3cccc(OC)c3OC)NC(=O)N2)CC1` (stereo not drawn), the survival is 94% (inactive).

With `Cc1ccc2oc(C(=O)Nc3sc4c(c3C(=O)NCc3ccco3)CCC4)cc(=O)c2c1`, the survival is 82% (inactive).

For `Cc1cccc(NC(=O)CSc2nc3ccc(NC(=O)c4ccco4)cc3s2)c1`, the survival is 66% (inactive).

With `O=C(c1cccn1-c1nnc(N2CCCC2)s1)N1CCN(c2ccc(F)cc2)CC1`, the survival was 118% (inactive).

`FC(F)(F)COc1nc(OCC(F)(F)F)nc(OCC(F)(F)F)n1`: the survival is 74% (inactive).

Take `CCc1ccc(NC(=O)Cn2c(=O)n(-c3cc(C)cc(C)c3)c(=O)c3oc4ccccc4c32)cc1`: the survival was 73% (inactive).

`Cc1ccc(CCNC(=O)c2ccc(CSCc3ccccc3C)o2)cc1`: the survival was 32% (active).

For `Cc1ccc(N2CC(c3nc4ccccc4n3CCC3CCCCC3)CC2=O)cc1` (stereo not drawn), the survival was 64% (inactive).

Consider `COc1ccc(OC)c(NC(=O)N2c3ccccc3Sc3ccccc32)c1`, for which the survival is 5% (active).

On to `CCOC(=O)C1CCN(c2nc3ccccc3nc2Cl)CC1`, for which the survival was -24% (active).

Consider `CCCn1c(-c2cccc(Br)c2)nc2ccccc21`, for which the survival is -4% (active).

As to `CCOc1ccc(CNC(=O)c2ccc3c(c2)sc2nc(-c4ccccc4)cn23)cc1`, the survival is 74% (inactive).

Consider `COc1ccccc1C(=O)Nc1cc2c(cc1N1CCCC1)n(C)c(=O)c(=O)n2C`, for which the survival was 89% (inactive).

As to `COc1cccc(NC(=O)CN2C=NS(=O)(=O)c3ccccc32)c1`, the survival is 122% (inactive).

For `COc1ccccc1CNS(=O)(=O)c1cc(Br)cc2c1N(C(C)=O)C(C)C2` (stereo not drawn), the survival is 53% (inactive).

Consider `Cc1ccc2nc(Nc3ccc(Br)cc3)nc(-c3ccccc3)c2c1`, for which the survival is 35% (active).

On to `CCc1nnc(NC(=O)c2nc(S(C)(=O)=O)ncc2Cl)s1`, for which the survival was 66% (inactive).

`Cc1ccc(Cl)cc1NC(=O)Cn1c(=O)oc2cc(S(=O)(=O)N3CCCC3)ccc21`: the survival is 81% (inactive).

For the compound `Cn1cnc(S(=O)(=O)N2CCC(C(=O)Nc3ccc(OC(F)(F)F)cc3)CC2)c1`, the survival is 92% (inactive).

Consider `CCn1c(C(=O)NCc2ccc(OC)cc2)cc2sc(Cl)cc21`, for which the survival was 41% (active).

Turning to `Cc1ccc(-n2c(CCC(=O)O)ccc2-c2cccs2)cc1Cl`, the survival was 86% (inactive).

With `CCN(Cc1ccccc1)S(=O)(=O)c1ccc(F)c(C(=O)Nc2cc(C(F)(F)F)ccc2Cl)c1`, the survival was 17% (active).
